The supplement of paper PMC4840960
Structures can show the parent of a compound that is named as a salt. ± gives the standard deviation of the averaged measurements.

These compounds were tested on E18 rat cortical neuron-glia co-culture (assay: fiber score / MBP score (myelination specific beyond OL differentiation) (ratio); higher = more myelination-specific MBP alignment). Conditions: 5 µM; treatment time: 8 days (DIV5-DIV13).
Procedure, shortened: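 Fiber score divided by MBP score is the read-out; fiber score is continuous MBP fiber length per Olig2+ nucleus, and MBP score is thresholded MBP area × intensity per Olig2+ nucleus. Primary E18 rat cortical co-cultures were dissociated with papain and seeded at 20,000 cells/well on poly-d-lysine/laminin 96-well plates. Library compounds at 1 or 5 µM were given in myelination medium from DIV5 to DIV13, after which cells were fixed in 4 % paraformaldehyde, immunostained for MBP and Olig2 with DAPI, and imaged in four 10X fields per well in duplicate wells.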
With CCC(C(N)=O)N1CCCC1=O (stereo not given) [Etiracetam] the “fiber score / MBP score” value was 0.739.
For Cc1ccc(-c2nc3ccc(C)cn3c2CC(=O)N(C)C)cc1 [Zolpidem], the “fiber score / MBP score” value was 0.776.
With CN1CCN(C(=O)O[C@H]2c3nccnc3C(=O)N2c2ccc(Cl)cn2)CC1 [Eszopiclone] the “fiber score / MBP score” value was 0.876.
COc1cc([C@@H]2c3cc4c(cc3[C@H](O)[C@H]3COC(=O)[C@H]23)OCO4)cc(OC)c1OC [Podophyllotoxin] was tested, and the “fiber score / MBP score” value was 0.31.
For C[C@]12CC[C@H]3[C@@H](CCC4=CC(=O)CC[C@@]43C)[C@@H]1CC[C@@H]2O [Testosterone], the “fiber score / MBP score” value was 0.928 ± 0.1.
C[N+]1(CCC(C(N)=O)(c2ccccc2)c2ccccc2)CCCCC1 [Fenpiverinium] was tested, and the “fiber score / MBP score” value was 1.19.
In the case of CNC1=Nc2ccc(Cl)cc2C(c2ccccc2)=[N+]([O-])C1 [Chlordiazepoxide], the “fiber score / MBP score” value is reported as 0.605.
With CC(O)(CS(=O)(=O)c1ccc(F)cc1)C(=O)Nc1ccc(C#N)c(C(F)(F)F)c1 (stereo not given) [Bicalutamide] the “fiber score / MBP score” value was 0.996.
For Oc1ccc2c3c1O[C@H]1c4[nH]c5ccccc5c4C[C@@]4(O)[C@@H](C2)N(CC2CC2)CC[C@]314 [Naltrindole], the “fiber score / MBP score” value was 0.673.
For C[C@]12CCC(=O)C=C1CC[C@@H]1[C@@H]2CC[C@@]2(C)[C@H]1CC[C@]2(C)O [Methyltestosterone], the “fiber score / MBP score” value was 0.755.
For CNC(=O)Oc1ccc2c(c1)[C@]1(C)CCN(C)[C@@H]1N2C [Physostigmine], the “fiber score / MBP score” value was 0.703.
In the case of O=C1Nc2ccc(Cl)cc2C(c2ccccc2Cl)=NC1O (stereo not given) [Lorazepam], the “fiber score / MBP score” value is reported as 1.13.
CS(=O)(=O)Nc1ccc(Cc2noc(-c3ccc4[nH]cc(CCN)c4c3)n2)cc1 was tested, and the “fiber score / MBP score” value was 0.612.

Each compound was assayed on E18 rat cortical neuron-glia co-culture (assay: myelination (MBP fiber length per Olig2+ nucleus), % of 1 µM DAPT response (DMSO = 0) (% of DAPT); higher = more myelination, active = 50 or more). Conditions: 1 µM; treatment time: 8 days (DIV5-DIV13).
Procedure, shortened: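 Four 10X fields in each of duplicate wells were analysed after cultures were fixed in 4 % paraformaldehyde and immunostained for MBP and Olig2, with DAPI as the nuclear counterstain. The cultures were papain-dissociated primary E18 rat cortical co-cultures at 20,000 cells/well on poly-d-lysine/laminin 96-well plates, dosed with library compounds at 1 or 5 µM in myelination medium from DIV5 to DIV13. The myelination readout was continuous straight MBP fiber length per Olig2+ nucleus, with 0.1 % DMSO set to 0 and a 1 µM positive control set to 100.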
For COc1ccc2c(c1)[C@]13CCCC[C@@H]1[C@H](C2)N(C)CC3 [Dextromethorphan], the myelination was 5.05 (inactive).
With NC1=NC(=O)C(c2ccccc2)O1 (stereo not given) [Pemoline] the myelination was -21.3 (inactive).
For CCCC(C)(COC(N)=O)COC(=O)NC(C)C (stereo not given) [Carisoprodol], the myelination was -13 (inactive).
With CCN(CC)CCOC(=O)C(O)(c1ccccc1)c1ccccc1 [Benactyzine] the myelination was 1.93 (inactive).
For Cc1nnc2n1-c1ccc(Cl)cc1C(c1ccccc1)=NC2 [Alprazolam], the myelination was -26.1 (inactive).
For CN1[C@@H]2C[C@@H](OC(=O)[C@H](CO)c3ccccc3)C[C@H]1[C@@H]1O[C@@H]12 [Scopolamine hydrobromide], the myelination was -49.5 (inactive).
In the case of COc1ccc2[nH]cc(CCN)c2c1 [5-Methoxytryptamine], the myelination is reported as -6.66 (inactive).
With CN1CC[C@]2(c3cccc(O)c3)Cc3nc4ccccc4cc3C[C@H]2C1 the myelination was -18.1 (inactive).
In the case of COc1cc2c(cc1OC)[C@@]13CCN4CC5=CCO[C@H]6CC(=O)N2[C@H]1[C@H]6[C@H]5C[C@H]43 [Brucine], the myelination is reported as -6.05 (inactive).
With C[C@]12CC[C@H](O)CC1=CC[C@@H]1[C@@H]2CC[C@]2(C)C(=O)CC[C@@H]12 [Dehydroepiandrosterone] the myelination was 18.9 (inactive).
With COc1ccc(C(CN(C)C)C2(O)CCCCC2)cc1 (stereo not given) [Venlafaxine] the myelination was -11.7 (inactive).
With C=CCN1CC[C@]23c4c5ccc(O)c4O[C@H]2C(=O)CC[C@@]3(O)[C@H]1C5 [Naloxone] the myelination was -7.1 (inactive).
For O[C@@H]1CCCC[C@H]1N1CCC(c2ccccc2)CC1 (racemic) [Vesamicol], the myelination was -34.6 (inactive).
With CN1CC[C@]23CCCC[C@H]2[C@H]1Cc1ccc(O)cc13 [Levorphanol] the myelination was -27.6 (inactive).
In the case of CCC(C(N)=O)N1CCCC1=O (stereo not given) [Etiracetam], the myelination is reported as -28.6 (inactive).
With Cc1ccc(-c2nc3ccc(C)cn3c2CC(=O)N(C)C)cc1 [Zolpidem] the myelination was -6.37 (inactive).
In the case of CN1CCN(C(=O)O[C@H]2c3nccnc3C(=O)N2c2ccc(Cl)cn2)CC1 [Eszopiclone], the myelination is reported as -5.43 (inactive).
With COc1cc([C@@H]2c3cc4c(cc3[C@H](O)[C@H]3COC(=O)[C@H]23)OCO4)cc(OC)c1OC [Podophyllotoxin] the myelination was -13.9 (inactive).
With C[C@]12CC[C@H]3[C@@H](CCC4=CC(=O)CC[C@@]43C)[C@@H]1CC[C@@H]2O [Testosterone] the myelination was -4.77 (inactive).
With C[N+]1(CCC(C(N)=O)(c2ccccc2)c2ccccc2)CCCCC1 [Fenpiverinium] the myelination was 4.83 (inactive).
In the case of CNC1=Nc2ccc(Cl)cc2C(c2ccccc2)=[N+]([O-])C1 [Chlordiazepoxide], the myelination is reported as 0.872 (inactive).
CC(O)(CS(=O)(=O)c1ccc(F)cc1)C(=O)Nc1ccc(C#N)c(C(F)(F)F)c1 (stereo not given) [Bicalutamide] was tested, and the myelination was -28 (inactive).
Oc1ccc2c3c1O[C@H]1c4[nH]c5ccccc5c4C[C@@]4(O)[C@@H](C2)N(CC2CC2)CC[C@]314 [Naltrindole] was tested, and the myelination was -32.5 (inactive).
With C[C@]12CCC(=O)C=C1CC[C@@H]1[C@@H]2CC[C@@]2(C)[C@H]1CC[C@]2(C)O [Methyltestosterone] the myelination was -24.8 (inactive).
With CNC(=O)Oc1ccc2c(c1)[C@]1(C)CCN(C)[C@@H]1N2C [Physostigmine] the myelination was -13.2 (inactive).
With O=C1Nc2ccc(Cl)cc2C(c2ccccc2Cl)=NC1O (stereo not given) [Lorazepam] the myelination was -14.7 (inactive).
CS(=O)(=O)Nc1ccc(Cc2noc(-c3ccc4[nH]cc(CCN)c4c3)n2)cc1 was tested, and the myelination was -19.6 (inactive).
